High-throughput results as filed in PubChem BioAssay.
ERAP1 HTS inh – human ERAP1 aminopeptidase inhibitors, primary screen, biochemical, single point, plate reader | inhibition, % at 10.7 µM | recombinant ERAP1, Leu-AMC fluorescence, 60 min | 0.15% of 340,000 active;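 active = mean replicate inhibition of at least 30%, or all replicates individually reaching that 30% level; inactive = mean below 30% and not every replicate reaching it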
Target sequence (Q9NZ08 whole entry, looked up): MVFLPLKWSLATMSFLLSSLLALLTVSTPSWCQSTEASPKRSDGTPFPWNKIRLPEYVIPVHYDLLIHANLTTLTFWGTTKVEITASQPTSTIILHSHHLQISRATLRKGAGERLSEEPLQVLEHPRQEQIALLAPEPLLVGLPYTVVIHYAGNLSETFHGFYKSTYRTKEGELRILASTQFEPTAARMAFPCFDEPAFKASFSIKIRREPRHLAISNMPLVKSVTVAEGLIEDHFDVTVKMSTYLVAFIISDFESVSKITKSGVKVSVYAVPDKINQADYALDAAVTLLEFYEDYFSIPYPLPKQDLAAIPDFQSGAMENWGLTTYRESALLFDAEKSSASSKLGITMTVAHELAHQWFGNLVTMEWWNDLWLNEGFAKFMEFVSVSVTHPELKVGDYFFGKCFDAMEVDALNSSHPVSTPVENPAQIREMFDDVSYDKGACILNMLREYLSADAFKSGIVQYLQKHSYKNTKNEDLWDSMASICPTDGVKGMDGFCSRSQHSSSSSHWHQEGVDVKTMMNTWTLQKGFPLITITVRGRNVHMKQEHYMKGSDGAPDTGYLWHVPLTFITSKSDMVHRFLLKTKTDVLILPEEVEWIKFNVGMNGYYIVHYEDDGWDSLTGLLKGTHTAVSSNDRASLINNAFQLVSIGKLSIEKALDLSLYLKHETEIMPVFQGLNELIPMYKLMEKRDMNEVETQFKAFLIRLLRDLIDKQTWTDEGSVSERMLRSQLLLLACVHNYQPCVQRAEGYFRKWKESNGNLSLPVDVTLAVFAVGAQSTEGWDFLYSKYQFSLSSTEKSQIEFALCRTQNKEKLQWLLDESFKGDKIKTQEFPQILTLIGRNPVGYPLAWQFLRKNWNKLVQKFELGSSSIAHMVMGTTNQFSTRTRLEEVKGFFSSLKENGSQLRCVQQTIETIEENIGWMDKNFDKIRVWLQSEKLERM
RAD52 inh – RAD52 DNA annealing inhibitors, primary screen, biochemical, FRET, single point, set 2; AID 651710, 2012; 0.46% of 360,000 active; inhibition, % at 18.7 µM; recombinant RAD52 DNA annealing, FRET fluorescence; DNA repair protein RAD52 homolog (Homo sapiens), P43351;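 active = every replicate showing at least 50% inhibition; inconclusive = mean inhibition at least 50% but not in every replicate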
FGF22 binding – binders of human FGF22 protein, primary screen, FGF22 synaptogenesis inhibitor project, biophysical, thermal shift, single point. Fibroblast growth factor 22 (Homo sapiens), Q9HCT0. recombinant FGF22 thermal shift, SYPRO orange fluorescence; percent of sucrose octasulfate shift, DMSO zero. activity (Tm shift, normalised), % at 9.99 µM. 1.5% of 340,000 active. AID 651658, 2012;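 active = mean Tm shift, scaled 0 neutral to 100 positive control, at about 1.3% or above, every replicate too, limit read from the data; inconclusive = no clear call, values can overlap the other calls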
DENV2 CPE – inhibitors of DENV2 cytopathic effect, primary screen, cell-based, plate reader, single concentration; DENV2-infected cells, cytopathic effect rescue; CPE inhibition, % at 9.99 µM; 1.7% of 350,000 active; AID 651640, 2012; in the data active = CPE inhibition above about 20%, passing the limit was not always enough; inconclusive = no clear call, values can overlap the other calls; tested in BHK-21 cells
MLL AF4-AF9 inh – inhibitors of AF4 peptide binding to AF9, primary screen, biochemical, AlphaScreen, biotin-AF4 peptide, FLAG-AF9, single point | 0.47% of 350,000 active | AID 651704, 2012 | inhibition, % at 10 µM | Protein AF-9 (Homo sapiens), P42568;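 active = every replicate reaching a set inhibition limit, whatever the replicate mean, cut at about 25% in these data; inconclusive = mean inhibition reaches that limit but some replicates miss it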
A number is an active result; ! = not active in a repeat. The list is not random: actives were taken first. Their share in the collection is about 4%.

How did Cc1nc(Sc2ccc(Cl)cc2)c(C#N)c(C)c1[N+](=O)[O-] do in these assays?
ERAP1 HTS inh: inactive; RAD52 inh: inactive; FGF22 binding: inactive; DENV2 CPE: inactive; MLL AF4-AF9 inh: inactive

What do the screens show for `CO[C@H]1CN(C)C(=O)c2ccc(NC(=O)c3cnccn3)cc2OC[C@H](C)NC[C@H]1C`?
ERAP1 HTS inh: inactive; RAD52 inh: inactive; FGF22 binding: inactive; DENV2 CPE: 53.2; MLL AF4-AF9 inh: inactive

Results for COc1cccc(-c2cnc3c(c2)C(=O)N([C@H](C)CO)C[C@@H](C)[C@@H](CN(C)Cc2ccc(F)cc2)O3)c1 ?
ERAP1 HTS inh: inactive; RAD52 inh: inactive; FGF22 binding: inactive; DENV2 CPE: inactive; MLL AF4-AF9 inh: inactive

Results for C[C@@H]1[C@@H](Sc2ccccc2)CC(=O)O[C@@H]1c1ccc(-c2ccccc2)cc1 ?
ERAP1 HTS inh: inactive; RAD52 inh: inactive; FGF22 binding: inactive; DENV2 CPE: inactive; MLL AF4-AF9 inh: inactive

How did O=C(CC1CC1)Nc1ccc2c(c1)[C@@H]1C[C@H](CC(=O)NC3CCCC3)O[C@@H](CO)[C@@H]1O2 do in these assays?
ERAP1 HTS inh: inactive; RAD52 inh: inactive; FGF22 binding: inactive; DENV2 CPE: 29.0!; MLL AF4-AF9 inh: inactive

What do the screens show for `CCOc1ccccc1NC(=O)c1cc(C(=O)c2cc(Br)ccc2O)coc1=N`?
ERAP1 HTS inh: inactive; RAD52 inh: inactive; FGF22 binding: 45; DENV2 CPE: inactive; MLL AF4-AF9 inh: inactive

Results for C[C@H](CO)N1C[C@H](C)[C@@H](CN(C)C(=O)Nc2ccc(C(F)(F)F)cc2)Oc2ccc(NC(=O)Cn3cnnn3)cc2CC1=O ?
ERAP1 HTS inh: inactive; RAD52 inh: inactive; FGF22 binding: inactive; DENV2 CPE: inactive; MLL AF4-AF9 inh: inactive

How did COCC(=O)N(C)C[C@@H]1Oc2ncc(-c3ccccc3C)cc2C(=O)N([C@H](C)CO)C[C@@H]1C do in these assays?
ERAP1 HTS inh: inactive; RAD52 inh: inactive; FGF22 binding: inactive; DENV2 CPE: inactive; MLL AF4-AF9 inh: inactive

What do the screens show for `N#C[C@H]1[C@@H](c2ccc(C#Cc3ccccc3F)cc2)[C@@H](CO)N1C(=O)C1CCCC1`?
ERAP1 HTS inh: inactive; RAD52 inh: inactive; DENV2 CPE: 32.9; MLL AF4-AF9 inh: inactive

How did C[C@@H]1CN([C@H](C)CO)C(=O)Cc2cc(NC(=O)Cn3cnnn3)ccc2O[C@H]1CN(C)C(=O)Nc1ccc(C(F)(F)F)cc1 do in these assays?
ERAP1 HTS inh: inactive; RAD52 inh: inactive; FGF22 binding: inactive; DENV2 CPE: 30; MLL AF4-AF9 inh: inactive

Results for CN(C)c1ccc(C=Cc2nccc3ccccc23)cc1 ?
ERAP1 HTS inh: inactive; RAD52 inh: inactive; FGF22 binding: inactive; DENV2 CPE: inactive; MLL AF4-AF9 inh: inactive

What do the screens show for `CCOc1ccccc1NC(=O)C(NCC1(N2CCCCC2)CCCCC1)c1ccccc1` (stereo not drawn)?
ERAP1 HTS inh: inactive; RAD52 inh: inactive; FGF22 binding: 44; DENV2 CPE: inactive; MLL AF4-AF9 inh: inactive

How did C[C@@H]1CN([C@H](C)CO)C(=O)c2cc(NC(=O)Nc3ccc(F)cc3)ccc2O[C@@H](C)CCCCO[C@H]1CN(C)S(=O)(=O)c1cccs1 do in these assays?
ERAP1 HTS inh: inactive; RAD52 inh: inactive; FGF22 binding: inactive; DENV2 CPE: 47!; MLL AF4-AF9 inh: inactive

What do the screens show for `COC(=O)c1c(C)cc(O)cc1O`?
ERAP1 HTS inh: inactive; RAD52 inh: inactive; FGF22 binding: inactive; DENV2 CPE: inactive; MLL AF4-AF9 inh: inactive

What do the screens show for `CCCNC(=O)N[C@@H]1CC[C@@H](CC(=O)NC2CCC2)O[C@@H]1CO`?
ERAP1 HTS inh: inactive; RAD52 inh: inactive; FGF22 binding: inactive; DENV2 CPE: inactive; MLL AF4-AF9 inh: inactive

What do the screens show for `CN1CCN(C(=O)C2=C[C@H](C3CC3)C[C@H](OCCCCO)O2)CC1`?
ERAP1 HTS inh: inactive; RAD52 inh: inactive; FGF22 binding: inactive; DENV2 CPE: inactive; MLL AF4-AF9 inh: inactive

Results for CCC(=O)Nc1ccc2c(c1)OC[C@@H](C)NC[C@@H](C)[C@@H](OC)CN(C)C2=O ?
ERAP1 HTS inh: inactive; RAD52 inh: inactive; FGF22 binding: inactive; DENV2 CPE: inactive; MLL AF4-AF9 inh: inactive

Results for CCN(CC)CCN(Cc1cc2cc3c(cc2[nH]c1=O)OCO3)C(=S)NCCCN(C)C ?
ERAP1 HTS inh: inactive; RAD52 inh: inactive; FGF22 binding: inactive; DENV2 CPE: inactive; MLL AF4-AF9 inh: inactive

What do the screens show for `COc1cc(C(=O)NCc2cccc(Cl)c2)ccc1OCC(=O)N1CCOCC1`?
ERAP1 HTS inh: inactive; RAD52 inh: inactive; FGF22 binding: inactive; DENV2 CPE: 115.0; MLL AF4-AF9 inh: inactive

Results for CN(C)CC#Cc1cccc(-c2nc(C(=O)N[C@@H]3CCN(Cc4ccccc4)C3)cc3c2[C@H](CCO)N(S(=O)C(C)(C)C)C3)c1 (stereo partly drawn) ?
ERAP1 HTS inh: inactive; RAD52 inh: inactive; FGF22 binding: inactive; DENV2 CPE: 48; MLL AF4-AF9 inh: inactive

Results for CC(C)c1cn(CC[C@@H]2CC[C@@H](NC(=O)c3cccc(F)c3)[C@@H](CO)O2)nn1 ?
ERAP1 HTS inh: inactive; RAD52 inh: inactive; FGF22 binding: inactive; DENV2 CPE: inactive; MLL AF4-AF9 inh: inactive

How did CCCCCCCC(=O)Nc1cc(C(=O)NCc2ccc(C)cc2)ccc1N1CCC2(CC1)CC(c1ccccc1)=NO2 do in these assays?
ERAP1 HTS inh: inactive; RAD52 inh: inactive; FGF22 binding: inactive; DENV2 CPE: 27.3; MLL AF4-AF9 inh: inactive

How did CCOc1ccccc1/C=N/N1CCN(Cc2ccccc2)CC1 do in these assays?
ERAP1 HTS inh: inactive; RAD52 inh: inactive; FGF22 binding: inactive; DENV2 CPE: inactive; MLL AF4-AF9 inh: 28

Results for C[C@@H]1CCCCO[C@@H](CN(C)C(=O)CCCN(C)C)[C@H](C)CN([C@@H](C)CO)C(=O)c2cc(NC(=O)Nc3ccc(F)cc3)ccc2O1 ?
ERAP1 HTS inh: inactive; RAD52 inh: inactive; DENV2 CPE: inactive; MLL AF4-AF9 inh: inactive

How did CO[C@@H](CN(C)Cc1ccc(-c2ccccn2)cc1)[C@H](C)CN(C(=O)Nc1ccc(F)cc1)[C@H](C)CO do in these assays?
ERAP1 HTS inh: inactive; RAD52 inh: inactive; FGF22 binding: 8.2; DENV2 CPE: inactive; MLL AF4-AF9 inh: inactive

What do the screens show for `C[C@H](c1ccccc1)N1C[C@@H](COCc2ccccc2)Oc2cccc(N3CCCCC3)c2S1(=O)=O`?
ERAP1 HTS inh: inactive; RAD52 inh: inactive; FGF22 binding: inactive; DENV2 CPE: inactive; MLL AF4-AF9 inh: inactive

Results for CNC[C@@H]1Oc2ccc(NC(=O)CCCN(C)C)cc2CC(=O)N([C@@H](C)CO)C[C@H]1C ?
ERAP1 HTS inh: inactive; RAD52 inh: inactive; DENV2 CPE: inactive; MLL AF4-AF9 inh: inactive

How did CSc1ccccc1C(=O)C1CCCN(Cc2c(C)n(C)n(-c3ccccc3)c2=O)C1 (stereo not drawn) do in these assays?
ERAP1 HTS inh: inactive; RAD52 inh: inactive; FGF22 binding: inactive; DENV2 CPE: inactive; MLL AF4-AF9 inh: inactive

Results for O=C(NNC(=S)Nc1ccccc1)C1CCCCC1 ?
ERAP1 HTS inh: inactive; RAD52 inh: inactive; FGF22 binding: 44; DENV2 CPE: inactive; MLL AF4-AF9 inh: inactive
